In the library only some 0.98% were active in any assay of this set; here they are far more common.
RTF Ca sens inh = cardiac RTF calcium desensitization. inhibition, % at 7.15 µM. 0.12% of 340,000 active. IANBD-labeled cardiac RTF, Ca2+ fluorescence. AID 493244. P19429+P45379;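 active = inhibition above the mean inhibition of all tested compounds plus 3 SD, cut at about 17% in these data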;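 also: assay run at fixed EC70 calcium of 1.6 mM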
Keap1-Nrf2 PPI = disrupts human Keap1 binding to Nrf2 peptide; Q14145; inhibition, % at 9.4 µM; 0.15% of 340,000 active; Keap1 Kelch-Nrf2 peptide fluorescence polarization, 1536-well; in the data active = inhibition above about 12%;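 also: human Keap1 Kelch domain with fluorescein labeled Nrf2 9mer peptide probe; 0% = neutral control wells and 100% = peptide positive control; higher means more block of Keap1 binding to Nrf2 peptide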
eLon inh = inhibitors of E. coli Lon protease | purified E. coli Lon protease, fluorescence polarization | P0A9M0 | 0.42% of 360,000 active | inhibition, % at 7.94 µM; in the data active = inhibition above about 13%, passing the limit was not always enough;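 also: 0% = enzyme with probe and DMSO and 100% = no enzyme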
Target sequence (P0A9M0 whole entry, looked up): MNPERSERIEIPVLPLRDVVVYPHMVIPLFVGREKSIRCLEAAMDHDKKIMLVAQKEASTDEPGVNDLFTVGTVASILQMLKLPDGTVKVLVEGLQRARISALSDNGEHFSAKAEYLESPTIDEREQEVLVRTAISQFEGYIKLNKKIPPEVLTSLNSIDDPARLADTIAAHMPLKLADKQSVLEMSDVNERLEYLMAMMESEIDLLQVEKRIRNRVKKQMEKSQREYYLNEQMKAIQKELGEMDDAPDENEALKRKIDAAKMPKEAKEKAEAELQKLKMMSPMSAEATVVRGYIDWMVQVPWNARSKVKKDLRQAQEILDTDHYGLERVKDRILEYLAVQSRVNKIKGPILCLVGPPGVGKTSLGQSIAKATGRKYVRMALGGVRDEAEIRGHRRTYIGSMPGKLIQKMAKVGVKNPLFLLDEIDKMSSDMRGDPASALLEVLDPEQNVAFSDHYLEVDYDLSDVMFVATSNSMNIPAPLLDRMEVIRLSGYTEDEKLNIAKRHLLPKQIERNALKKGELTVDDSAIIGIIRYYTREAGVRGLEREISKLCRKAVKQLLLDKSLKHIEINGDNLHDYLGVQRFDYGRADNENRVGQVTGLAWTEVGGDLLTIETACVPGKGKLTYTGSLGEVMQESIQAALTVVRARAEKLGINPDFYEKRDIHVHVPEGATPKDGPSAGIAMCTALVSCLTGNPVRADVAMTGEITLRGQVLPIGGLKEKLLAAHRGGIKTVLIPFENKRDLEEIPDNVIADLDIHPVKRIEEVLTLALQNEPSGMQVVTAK
RTF Ca sens act = cardiac RTF calcium sensitization; P19429+P45379; IANBD-labeled TnC RTF fluorescence at EC20 calcium; 0% EC20 calcium, 100% full calcium; activation, % at 7.2 µM; 0.24% of 340,000 active; AID 493008;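 active = activation above the mean over all tested compounds plus 3 SD, cut at about 30% in these data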;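 also: rise in fluorescence read as greater calcium sensitivity of cardiac thin filaments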
EBV gp42 block = EBV gp42 inhibition. Q1HVG2. Fluorescence polarization binding assay, mP read-out. inhibition, % (tested at 21.74 µM). 0.42% of 220,000 active; in the data active = inhibition above about 50%
LANA DNA inh = inhibitors of KSHV LANA C-terminal domain DNA binding. MBP-C-LANA/FAM-LBS DNA binding, fluorescence polarization. inhibition, % at 9 µM. 0.078% of 340,000 active;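 active = highest replicate inhibition at or above 60% at 9 µM, even if other replicates fall short; inactive = all replicates below 60% inhibition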;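 also: 0% = neutral control wells and 100% = 4 µM acridine orange control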
Starred values were filed as active, the others as inactive.

For O=C1/C(=C/c2ccc(O)c(O)c2)Oc2cc(O)ccc21 the results were RTF Ca sens inh -12, Keap1-Nrf2 PPI -14, eLon inh -69, RTF Ca sens act 4, EBV gp42 block -72 and LANA DNA inh -7.
Screening CC(=O)Nc1cc(-c2cccc(N)c2)cn2c(-c3ccccc3)cnc12 returned eLon inh -3.
CN(C)c1ccc(/C=C/c2ccc3ccccc3n2)cc1 was read as RTF Ca sens inh -50, Keap1-Nrf2 PPI -6, eLon inh -133, RTF Ca sens act 42*, EBV gp42 block -27 and LANA DNA inh 0.
NC(=S)NN=Cc1ccc(-c2ccc(S(=O)(=O)Nc3ncccn3)cc2)o1 was read as RTF Ca sens inh 2, Keap1-Nrf2 PPI inconclusive, eLon inh 4, RTF Ca sens act -5 and LANA DNA inh 73*.
C=CCN1C(=O)/C(=C/c2ccc(N(C)C)cc2)S/C1=N\c1nnc(CC)s1 was read as EBV gp42 block 53*.
For COc1ccc(-n2nc3c(N4CCC(C(=O)N5CCC(C)CC5)CC4)nnc(C)c3c2C)cc1 the results were RTF Ca sens inh -45, Keap1-Nrf2 PPI -65, eLon inh -300, RTF Ca sens act 32* and LANA DNA inh -4.
COc1cc(-c2ccc(Nc3ccccc3C(=O)O)c(OC)c2)ccc1Nc1ccccc1C(=O)O was read as RTF Ca sens inh -6, Keap1-Nrf2 PPI -2, eLon inh 1, RTF Ca sens act -5, EBV gp42 block 69* and LANA DNA inh 54.
Cc1ccc(S(=O)(=O)c2cc(Nc3ccccc3)ccc2O)cc1 was read as RTF Ca sens inh -2, Keap1-Nrf2 PPI 0, eLon inh 11, RTF Ca sens act -7 and LANA DNA inh -1.
For CC(C)NC(=O)c1ccc(COc2cc(Cl)ccc2Cl)o1 the results were RTF Ca sens inh -4, Keap1-Nrf2 PPI -2, eLon inh -1, RTF Ca sens act 8 and LANA DNA inh -1.
For COc1cc(/C=C/C(=O)CC(=O)/C=C/c2ccc(O)c(OC)c2)ccc1O the results were RTF Ca sens inh -63, Keap1-Nrf2 PPI -45, eLon inh -409, RTF Ca sens act 57*, EBV gp42 block 10 and LANA DNA inh -9.
Screening COc1ccc2nc(-c3ccccc3)cc(C(=O)OCC(=O)N3CC(C)OC(C)C3)c2c1 (configuration not stated) returned RTF Ca sens inh -12, Keap1-Nrf2 PPI -4, eLon inh -5, RTF Ca sens act 0 and LANA DNA inh -1.
Screening O=C(OCCN1C(=O)c2cccc3c(N4CCOCC4)ccc(c23)C1=O)c1ccc(Cl)cc1 returned RTF Ca sens inh -21, Keap1-Nrf2 PPI 4, eLon inh -22, RTF Ca sens act 21, EBV gp42 block 123* and LANA DNA inh 39.
`C=CCn1c(O)c(CN2CCCCC2)c(C)c(C#N)c1=O` gave RTF Ca sens inh -6, Keap1-Nrf2 PPI 0, eLon inh -5, RTF Ca sens act 8, EBV gp42 block -7 and LANA DNA inh 2.
COCCN(CCOC)Cc1c(O)ccc2c1O/C(=C\c1ccco1)C2=O was read as RTF Ca sens inh -94, Keap1-Nrf2 PPI 1, eLon inh 0, RTF Ca sens act 69* and LANA DNA inh 65*.
O=C(Cc1ccc(Cl)cc1)Nc1ccc(S(=O)(=O)Nc2ncccn2)cc1 was read as RTF Ca sens inh -5, Keap1-Nrf2 PPI -1, eLon inh 4, RTF Ca sens act -6 and LANA DNA inh 0.
`Cc1cc(NS(=O)(=O)c2ccc(NC(=O)Cc3cccs3)cc2)no1` gave RTF Ca sens inh 15, Keap1-Nrf2 PPI -1, eLon inh 10, RTF Ca sens act -5, EBV gp42 block -13 and LANA DNA inh 0.
Cc1cccc(NC(=O)C(C)Sc2ncnc3sccc23)c1 (configuration not stated) was read as eLon inh -8.
For Cc1c(O)c(=O)n(-c2ccccc2)n1C the results were RTF Ca sens inh -6, Keap1-Nrf2 PPI -9, eLon inh -11, RTF Ca sens act 9 and LANA DNA inh -1.

Source: PubChem BioAssay
